{
  "source": "the supplement of paper PMC10037445",
  "key": {"RAW-Dual [1]": {"system": "RAW-Dual", "assay": "NF-kB SEAP reporter activity, fold change vs agonist alone; cytotoxicity flag (confluency mask): not cytotoxic; higher = enhanced NF-kB activity", "how_it_was_run": "(§1)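 Supernatant from RAW-Dual macrophages was read after 20 hours for IRF by QuantiLuc luminescence and for NF-κB by QuantiBlue absorbance at 620 nm. The cells (50,000 cells/well in DMEM, 384-well plates, 37 °C, 5% CO2) had received 50 nL of library stock by pin tool and, 1 h later, a PRR agonist. Reporter activity is expressed relative to agonist-alone wells as fold change, and wells were flagged cytotoxic if IncuCyte confluency was under 70% of agonist controls in both mask sets.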"}, "RAW-Dual [2]": {"system": "RAW-Dual", "assay": "NF-kB SEAP reporter activity, fold change vs agonist alone; higher = enhanced NF-kB activity", "how_it_was_run": "as §1"}, "RAW-Dual [3]": {"system": "RAW-Dual", "assay": "NF-kB SEAP reporter activity, fold change vs agonist alone; cytotoxicity flag (confluency mask): cytotoxic (confluency <70% of control); higher = enhanced NF-kB activity", "how_it_was_run": "as §1"}, "[4]": {"conditions": "agonist: ODN 1826 (TLR9) 0.5 ug/mL"}, "[5]": {"conditions": "agonist: Pam2CSK4 (TLR2/6) 0.1 ug/mL"}, "[6]": {"conditions": "agonist: Pam3CSK4 (TLR2/1) 0.1 ug/mL"}, "[7]": {"conditions": "library stock concentration (final ~1000-fold dilution): 10 mM, cytotoxicity flag (confluency mask): not cytotoxic, agonist: MPLA (TLR4) […]"}, "[8]": {"conditions": "library stock concentration (final ~1000-fold dilution): 10 mM, cytotoxicity flag (confluency mask): not cytotoxic, agonist: Imiquimod (TLR7) […]"}, "[9]": {"conditions": "library stock concentration (final ~1000-fold dilution): 10 mM, cytotoxicity flag (confluency mask): cytotoxic (confluency <70% of control), agonist: Imiquimod (TLR7) […]"}, "[10]": {"conditions": "library stock concentration (final ~1000-fold dilution): 10 mM, cytotoxicity flag (confluency mask): cytotoxic (confluency <70% of control), agonist: MPLA (TLR4) […]"}},
  "note": "The full ranking holds about 2,900 compounds; the median of “NF-kB SEAP reporter activity, fold change vs agonist alone” is about 0.99, and the highest 2% start at about 2.6. For the sample, the highest values were picked, then their nearest neighbours and some compounds at random.",
  "data": [
    {"smiles": "Cc1oncc1C(=O)Nc1ccc(C(F)(F)F)cc1", "note": "(library stock concentration (final ~1000-fold dilution): 10 mM)", "values": [
      {"measurement": "NF-kB SEAP reporter activity", "setting": "RAW-Dual [1]; agonist: LPS (TLR4) 0.1 ug/mL", "result": 0.926},
      {"measurement": "NF-kB SEAP reporter activity", "setting": "RAW-Dual [1]; [4]", "result": 1.24},
      {"measurement": "NF-kB SEAP reporter activity", "setting": "RAW-Dual [1]; [5]", "result": 0.908},
      {"measurement": "NF-kB SEAP reporter activity", "setting": "RAW-Dual [1]; [6]", "result": 1.07}
    ]},
    {"smiles": "Cl.Nc1ccc(Cl)cc1C(=O)C(F)(F)F", "values": [
      {"measurement": "NF-kB SEAP reporter activity", "setting": "RAW-Dual [2]; [7]", "result": 1.24}
    ]},
    {"smiles": "Cl.NCCOc1ccc(Cl)cc1C(=O)Nc1ccc([N+](=O)[O-])cc1Cl", "values": [
      {"measurement": "NF-kB SEAP reporter activity", "setting": "RAW-Dual [2]; [8]", "result": 1.31},
      {"measurement": "NF-kB SEAP reporter activity", "setting": "RAW-Dual [2]; [7]", "result": 0.949}
    ]},
    {"smiles": "Cc1c(-c2ccc(C(N)=O)c3[nH]c4cc(C(C)(C)O)ccc4c23)cccc1-n1cnc2ccccc2c1=O", "note": "(library stock concentration (final ~1000-fold dilution): 10 mM)", "values": [
      {"measurement": "NF-kB SEAP reporter activity", "setting": "RAW-Dual [1]; agonist: LPS (TLR4) 0.1 ug/mL", "result": 1.25},
      {"measurement": "NF-kB SEAP reporter activity", "setting": "RAW-Dual [1]; [4]", "result": 1.1},
      {"measurement": "NF-kB SEAP reporter activity", "setting": "RAW-Dual [1]; [5]", "result": 0.537},
      {"measurement": "NF-kB SEAP reporter activity", "setting": "RAW-Dual [1]; [6]", "result": 0.833}
    ]},
    {"smiles": "Cc1c(-c2ccc(C(N)=O)c3[nH]c4cc(C(C)(C)O)ccc4c23)cccc1-n1cnc2ccccc2c1=O", "values": [
      {"measurement": "NF-kB SEAP reporter activity", "setting": "RAW-Dual [2]; [8]", "result": 1.76},
      {"measurement": "NF-kB SEAP reporter activity", "setting": "RAW-Dual [2]; [7]", "result": 1.37}
    ]},
    {"smiles": "CC(O)C1C(=O)N2C(C(=O)O)=C(SCCNC=N)CC12.O", "note": "(centres undefined)", "values": [
      {"measurement": "NF-kB SEAP reporter activity", "setting": "RAW-Dual [2]; library stock concentration (final ~1000-fold dilution): 10 mM water, cytotoxicity flag (confluency mask): not cytotoxic, agonist: Imiquimod (TLR7) […]", "result": 0.896},
      {"measurement": "NF-kB SEAP reporter activity", "setting": "RAW-Dual [2]; library stock concentration (final ~1000-fold dilution): 10 mM water, cytotoxicity flag (confluency mask): not cytotoxic, agonist: MPLA (TLR4) […]", "result": 1.02}
    ]},
    {"smiles": "CC(O)C1C(=O)N2C(C(=O)O)=C(SCCNC=N)CC12.O", "note": "(centres undefined) (library stock concentration (final ~1000-fold dilution): 10 mM water)", "values": [
      {"measurement": "NF-kB SEAP reporter activity", "setting": "RAW-Dual [1]; agonist: LPS (TLR4) 0.1 ug/mL", "result": 1.41},
      {"measurement": "NF-kB SEAP reporter activity", "setting": "RAW-Dual [1]; [4]", "result": 1.16},
      {"measurement": "NF-kB SEAP reporter activity", "setting": "RAW-Dual [1]; [5]", "result": 1.23},
      {"measurement": "NF-kB SEAP reporter activity", "setting": "RAW-Dual [1]; [6]", "result": 1.07}
    ]},
    {"smiles": "CCCn1c(NC(=O)c2cccc(C(N)=O)c2)nc2ccccc21", "values": [
      {"measurement": "NF-kB SEAP reporter activity", "setting": "RAW-Dual [2]; [8]", "result": 0.36},
      {"measurement": "NF-kB SEAP reporter activity", "setting": "RAW-Dual [2]; [7]", "result": 0.54}
    ]},
    {"smiles": "CCCn1c(NC(=O)c2cccc(C(N)=O)c2)nc2ccccc21", "note": "(library stock concentration (final ~1000-fold dilution): 10 mM)", "values": [
      {"measurement": "NF-kB SEAP reporter activity", "setting": "RAW-Dual [1]; agonist: LPS (TLR4) 0.1 ug/mL", "result": 0.482},
      {"measurement": "NF-kB SEAP reporter activity", "setting": "RAW-Dual [1]; [4]", "result": 0.333},
      {"measurement": "NF-kB SEAP reporter activity", "setting": "RAW-Dual [1]; [5]", "result": 0.143},
      {"measurement": "NF-kB SEAP reporter activity", "setting": "RAW-Dual [1]; [6]", "result": 0.205}
    ]},
    {"smiles": "COc1ccc(N2C(=O)/C(=C/c3ccc([N+](=O)[O-])s3)SC2=S)cc1", "values": [
      {"measurement": "NF-kB SEAP reporter activity", "setting": "RAW-Dual [2]; [9]", "result": 1.65},
      {"measurement": "NF-kB SEAP reporter activity", "setting": "RAW-Dual [2]; [10]", "result": 1.63}
    ]},
    {"smiles": "COc1ccc(N2C(=O)/C(=C/c3ccc([N+](=O)[O-])s3)SC2=S)cc1", "note": "(library stock concentration (final ~1000-fold dilution): 10 mM)", "values": [
      {"measurement": "NF-kB SEAP reporter activity", "setting": "RAW-Dual [3]; agonist: LPS (TLR4) 0.1 ug/mL", "result": 0.439},
      {"measurement": "NF-kB SEAP reporter activity", "setting": "RAW-Dual [3]; [4]", "result": 2.23},
      {"measurement": "NF-kB SEAP reporter activity", "setting": "RAW-Dual [3]; [5]", "result": 0.267},
      {"measurement": "NF-kB SEAP reporter activity", "setting": "RAW-Dual [3]; [6]", "result": 0.382}
    ]},
    {"smiles": "CC(NC(=O)/C(C#N)=C/c1cccc(Br)n1)c1ccccc1", "note": "(centres undefined) (library stock concentration (final ~1000-fold dilution): 10 mM)", "values": [
      {"measurement": "NF-kB SEAP reporter activity", "setting": "RAW-Dual [3]; agonist: LPS (TLR4) 0.1 ug/mL", "result": 0.233},
      {"measurement": "NF-kB SEAP reporter activity", "setting": "RAW-Dual [3]; [4]", "result": 0.186},
      {"measurement": "NF-kB SEAP reporter activity", "setting": "RAW-Dual [3]; [5]", "result": 0.0992},
      {"measurement": "NF-kB SEAP reporter activity", "setting": "RAW-Dual [3]; [6]", "result": 0.136}
    ]},
    {"smiles": "CC(NC(=O)/C(C#N)=C/c1cccc(Br)n1)c1ccccc1", "note": "(centres undefined)", "values": [
      {"measurement": "NF-kB SEAP reporter activity", "setting": "RAW-Dual [2]; [9]", "result": 0.268},
      {"measurement": "NF-kB SEAP reporter activity", "setting": "RAW-Dual [2]; [10]", "result": 0.204}
    ]},
    {"smiles": "CCC1OC(=O)C(C)(F)C(=O)C(C)C(OC2OC(C)CC(N(C)C)C2O)C(C)(OC)CC(C)C(=O)C(C)C2N(CCCCn3cc(-c4cccc(N)c4)nn3)C(=O)OC12C", "note": "(centres undefined) (library stock concentration (final ~1000-fold dilution): 10 mM)", "values": [
      {"measurement": "NF-kB SEAP reporter activity", "setting": "RAW-Dual [1]; agonist: LPS (TLR4) 0.1 ug/mL", "result": 1.47},
      {"measurement": "NF-kB SEAP reporter activity", "setting": "RAW-Dual [1]; [4]", "result": 0.196},
      {"measurement": "NF-kB SEAP reporter activity", "setting": "RAW-Dual [1]; [5]", "result": 0.966},
      {"measurement": "NF-kB SEAP reporter activity", "setting": "RAW-Dual [1]; [6]", "result": 0.98}
    ]},
    {"smiles": "CCC1OC(=O)C(C)(F)C(=O)C(C)C(OC2OC(C)CC(N(C)C)C2O)C(C)(OC)CC(C)C(=O)C(C)C2N(CCCCn3cc(-c4cccc(N)c4)nn3)C(=O)OC12C", "note": "(centres undefined)", "values": [
      {"measurement": "NF-kB SEAP reporter activity", "setting": "RAW-Dual [2]; [7]", "result": 1.53}
    ]},
    {"smiles": "Nc1nc(-c2ccco2)c2cnn(Cc3ccccc3F)c2n1", "values": [
      {"measurement": "NF-kB SEAP reporter activity", "setting": "RAW-Dual [2]; [8]", "result": 1.05},
      {"measurement": "NF-kB SEAP reporter activity", "setting": "RAW-Dual [2]; [7]", "result": 1.22}
    ]},
    {"smiles": "Nc1nc(-c2ccco2)c2cnn(Cc3ccccc3F)c2n1", "note": "(library stock concentration (final ~1000-fold dilution): 10 mM)", "values": [
      {"measurement": "NF-kB SEAP reporter activity", "setting": "RAW-Dual [1]; agonist: LPS (TLR4) 0.1 ug/mL", "result": 1.11},
      {"measurement": "NF-kB SEAP reporter activity", "setting": "RAW-Dual [1]; [4]", "result": 1.1},
      {"measurement": "NF-kB SEAP reporter activity", "setting": "RAW-Dual [1]; [5]", "result": 1.03},
      {"measurement": "NF-kB SEAP reporter activity", "setting": "RAW-Dual [1]; [6]", "result": 1.08}
    ]},
    {"smiles": "NS(=O)(=O)c1ccc(NC(=S)N2CCN(C/C=C/c3ccccc3)CC2)cc1", "note": "(library stock concentration (final ~1000-fold dilution): 10 mM)", "values": [
      {"measurement": "NF-kB SEAP reporter activity", "setting": "RAW-Dual [1]; agonist: LPS (TLR4) 0.1 ug/mL", "result": 1.42},
      {"measurement": "NF-kB SEAP reporter activity", "setting": "RAW-Dual [1]; [4]", "result": 1.17},
      {"measurement": "NF-kB SEAP reporter activity", "setting": "RAW-Dual [1]; [5]", "result": 0.787},
      {"measurement": "NF-kB SEAP reporter activity", "setting": "RAW-Dual [1]; [6]", "result": 0.825}
    ]},
    {"smiles": "NS(=O)(=O)c1ccc(NC(=S)N2CCN(C/C=C/c3ccccc3)CC2)cc1", "values": [
      {"measurement": "NF-kB SEAP reporter activity", "setting": "RAW-Dual [2]; [8]", "result": 1.02},
      {"measurement": "NF-kB SEAP reporter activity", "setting": "RAW-Dual [2]; [7]", "result": 1.1}
    ]}
  ]
}
